Assay results reported in ChEMBL document CHEMBL3988442, “University of Dundee, Small-Polar-MMV Screening Library” (2021).

Experiments:
[1] = target: T1, Aspartate--tRNA(Asp/Asn) ligase (Mycobacterium tuberculosis (strain ATCC 25618 / H37Rv)) (UniProt P9WFW3); assay: Assay for Asp RNA synthetase-1 from Mycobacterium tuberculosis; format: functional; design: scale not given: direction of the effect not stated beside the values; details: 30 µM; further: in the data most compounds retested in dose-response had high values
T1 sequence (whole entry): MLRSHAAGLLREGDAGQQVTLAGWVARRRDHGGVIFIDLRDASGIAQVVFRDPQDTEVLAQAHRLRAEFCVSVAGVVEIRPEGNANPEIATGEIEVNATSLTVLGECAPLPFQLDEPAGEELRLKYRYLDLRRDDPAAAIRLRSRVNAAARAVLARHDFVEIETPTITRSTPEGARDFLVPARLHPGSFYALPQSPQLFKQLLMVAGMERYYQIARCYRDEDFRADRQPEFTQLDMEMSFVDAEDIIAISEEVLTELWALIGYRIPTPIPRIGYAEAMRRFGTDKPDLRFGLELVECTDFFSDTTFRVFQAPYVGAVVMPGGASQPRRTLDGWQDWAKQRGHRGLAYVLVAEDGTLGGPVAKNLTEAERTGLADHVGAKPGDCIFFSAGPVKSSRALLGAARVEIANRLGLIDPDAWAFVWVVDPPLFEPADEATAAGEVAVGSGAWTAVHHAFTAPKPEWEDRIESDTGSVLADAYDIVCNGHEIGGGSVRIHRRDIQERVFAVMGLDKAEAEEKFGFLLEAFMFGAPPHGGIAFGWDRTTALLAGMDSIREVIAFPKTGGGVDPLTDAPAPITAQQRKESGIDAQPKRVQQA

[2] = target: Shiga toxin 2 (Escherichia coli O157:H7) (UniProt P09385+P09386); assay: E. coli 0.157:H7 Shiga Toxin SOP - stx2 screening assay; format: functional; design: scale not given: direction of the effect not stated beside the values; details: 30 µM

SMILES | Percent Effect [1] [%] | Percent Effect [2] [%]
c1cnc2c(C3CCN(Cc4ccsc4)CC3)n[nH]c2n1 | -1.29 | -14.5
Cc1cc(NC(=O)CN(C)C2CCCN(c3cccnn3)C2)n(C)n1 (centres undefined) | 5.7 | 30.1
COc1ccc(C)cc1CN1CCCC1c1noc(C2CC2)n1 (centres undefined) | -4.34 | -3.88
COC(=O)Cn1c(=O)nc2n1C(=O)N(c1ccccc1)C2 | 1.18 | -22.6
CCCNC(=O)C(C)NC(=O)CCc1ccccc1Br (centres undefined) | 0.362 | -18.6
COc1ccc(C(=O)N2CCCC(CNS(C)(=O)=O)C2)cc1F (centres undefined) | 1.03 | 22.9
CC(=O)N1CCN(S(=O)(=O)c2ccc(C)c(F)c2)CC1 | -1.95 | -12.2
Cc1cc(NCc2cc3n(n2)CCCN(C(=O)N(C)C)C3)ncn1 | 0.54 | -3.81
Cc1cc(-c2cnn(CCNC(=O)C3CC3)c2C2CC2)on1 | 0.838 | 64.1
N#Cc1ccc(F)c(CN2CCCC2Cn2cnc3ccccc32)c1 (centres undefined) | -0.466 | 31.2
CC(C)(C)C(=O)N1CCC(c2nc(O)cc(-c3ccccn3)n2)CC1 | 5.88 | -6.29
c1coc(CN2CCCC3(COCCN(Cc4c[nH]nn4)C3)C2)c1 (centres undefined) | 2.45 | 4.89
CS(=O)(=O)NCC1CCCN(C(=O)c2ccc(Cl)o2)C1 (centres undefined) | 1.23 | -7.98
c1ccc(-c2ncc(CNC3CCc4ncnn4C3)cn2)cc1 (centres undefined) | -0.626 | 13.4
CC(=O)c1ccccc1C(=O)NCC1(CO)CC1 | 2.82 | -19.8
COc1cccc(CNCc2c(C(C)C)nn(C)c2N(C)C)c1OC | -3.61 | 31.1
Clc1ccc(CN2CCCC(Cn3cncn3)C2)c2ncccc12 (centres undefined) | 2.62 | -50.6
CCn1cc(NC(=O)NCC(O)CN2CCCCC2)cn1 (centres undefined) | -0.173 | 21.2
COCCO[C@H]1CCN(C(=O)C2CCOCC2)[C@H]1Cc1ccncc1 | 4.84 | -17.6
CSCc1cccc(S(=O)(=O)NCCCO)c1 | 13.1 | -26.7
Cc1cnn(CC2CCCN2C(=O)c2cn(-c3ccccc3)nc2C)c1 (centres undefined) | 4.47 | 14.6
CN(CCNC(=O)Nc1ccncc1)C1CCCCC1 | 1.25 | -5.92
O=C(NCCC1=CCCCC1)C1CCCN(c2ccc3nncn3n2)C1 (centres undefined) | -1.84 | -5.94
CCOc1ccnc(N2CCN(C(=O)C(C)(C)C#N)CC2)n1 | 4.55 | 37.3
Cc1cc(CN(C)C(=O)NC2CCCN(c3ncccn3)C2)no1 (centres undefined) | -1.17 | 33.3
Cn1cc(CNCC2Cn3nnc(-c4ccccc4)c3CO2)cn1 (centres undefined) | 5.57 | -42.7

SMILES | Percent Effect [1] [%] | Percent Effect [2] [%]
CCc1cccc(N2CCC(NC(=O)c3ccc(=O)[nH]n3)CC2)c1 | 3.83 | -1.12
O=C(CCCc1cn[nH]c1)N1CCOCC(O)C1 (centres undefined) | 5.55 | 5.53
Cn1cc(CN2CCCN(C(=O)c3cn4ccccc4n3)CC2)cn1 | 1.48 | -25.9
Cc1nc(C)n(CC2CCCN2CCCc2ccccc2)n1 (centres undefined) | 0.747 | -14.3
Cc1noc2nc(C3CCN(Cc4cccnc4)CC3)cc(C(F)F)c12 | 1.32 | -52.2
COCc1nc(C(=O)N2CCCC(n3cccn3)C2)cs1 (centres undefined) | -1.71 | -22.6
CCCN1CC(C(=O)Nc2ccccn2)CC1=O (centres undefined) | -1.33 | 1.5
CC(C)C(NC(=O)NCC1(CO)CC1)c1nnc2n1CCC2 (centres undefined) | -3.28 | 19.7
O=C(NCc1cc(=O)n2c(n1)CN(CC1CCOC1)CCC2)C1CC1 (centres undefined) | -1 | -24.3
COCC(=O)N1CCC2(CCN(Cc3ccccn3)CC2)CC1 | 6.21 | -8.31
CN(C)C(=O)CN1CCCCC1c1nc(N)ncc1-c1ccccc1 (centres undefined) | -1.04 | 1.46
Cc1nc(C)n(CC2CCCN(Cc3nc(C)c(C)o3)C2)n1 (centres undefined) | 7.92 | 5.16
CC(C)(CNC(=O)OC(C)(C)C)NC(=O)C1CC(=O)N(C2CC2)C1 (centres undefined) | 3.37 | -23.3
c1cnc(NCc2cncc3c2CCN(Cc2cccs2)C3)nc1 | 3.81 | -9.08
Cc1cnn(CC2CCCCN2Cc2nc(N)c3ccccc3n2)c1 (centres undefined) | -5.71 | -7.68
CC(C)n1c(C2CCCN(Cc3ccnn3C)C2)nc2ccccc21 (centres undefined) | -2.04 | 1.29
O=C(NCCCN1CCc2ccccc2C1)c1cccnc1O | -2.28 | -68.5
O=C(c1csc(-c2cccs2)n1)N1CCCC1Cn1cccn1 (centres undefined) | 3.15 | 37.2
COc1ccc(OC)c(CNCCc2cc(F)cc3c2OCOC3)c1 | 4.49 | 7.51
CCn1ncc2c1CCCC2NCC1=Cc2ccccc2OC1 (centres undefined) | 4.82 | -23.2
COCc1nc(C(=O)N2CCCC2c2ccccc2C)cs1 (centres undefined) | -0.975 | -12.9
COc1ccc(CN2CCc3ncnc(OC(C)C)c3CC2)cc1 | 8.01 | -9.16
Cn1cnc(S(=O)(=O)NCCCN2CCOCC2)c1Cl | 3.04 | 18.7
COc1cc(CN(C)C(=O)NCCC2CCCO2)ccc1SC (centres undefined) | -3.98 | -6.71
c1cnnc(N2CCCC2CNCc2nc3ccccc3o2)c1 (centres undefined) | 7.18 | -25.7
Cc1cc(CNc2cc(Cl)ccc2Cl)no1 | -1.12 | 2.51
